Assay outcomes deposited in PubChem BioAssay by NMMLSC.
A selection: hits, their analogues and other compounds. The true share with any hit is near 1.2%.
RGS4-Gao reg: modulates binding of RGS4 to human Galphao | AID 1415 | binding response (% of control), % at 10 µM | Multiplexed bead flow cytometry; actives lie on both sides | P09471 | 0.33% of 220,000 active; in the data active means binding response below about 49% or above about 150%; inactive means in between;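 further: fluorescent Galphao activated with aluminum fluoride binding bead-coupled RGS4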
Target sequence (P09471 whole entry, looked up): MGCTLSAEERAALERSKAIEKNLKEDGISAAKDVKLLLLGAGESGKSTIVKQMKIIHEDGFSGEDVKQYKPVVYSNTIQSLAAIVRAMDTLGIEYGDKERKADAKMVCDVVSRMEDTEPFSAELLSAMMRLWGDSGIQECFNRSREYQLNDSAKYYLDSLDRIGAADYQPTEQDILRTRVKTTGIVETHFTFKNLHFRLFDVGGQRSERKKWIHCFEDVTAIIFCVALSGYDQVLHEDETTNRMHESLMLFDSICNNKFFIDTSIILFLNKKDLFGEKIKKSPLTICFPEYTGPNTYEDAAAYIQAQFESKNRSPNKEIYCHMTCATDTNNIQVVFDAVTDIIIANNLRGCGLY
Avidin bead fluor: avidin bead compound fluorescence profile | Avidin beads, compound fluorescence 488/530 nm, flow cytometry; active compounds read high | fluorescence (KMESF) at 10 µM | 0.38% of 220,000 active | AID 1775; in the data active means fluorescence above about 47
RGS16-Gao: regulators of human RGS16-Galphao interaction | 0.38% of 220,000 active | AID 1441 | O15492+P09471 | binding response (% of control), % at 10 µM | bead-based flow cytometry RGS16-Galphao binding, fluorescence; actives lie on both sides; call rule not given here;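 further: Galphao activated by GDP with aluminum fluoride before binding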
Target sequence (O15492 whole entry, looked up): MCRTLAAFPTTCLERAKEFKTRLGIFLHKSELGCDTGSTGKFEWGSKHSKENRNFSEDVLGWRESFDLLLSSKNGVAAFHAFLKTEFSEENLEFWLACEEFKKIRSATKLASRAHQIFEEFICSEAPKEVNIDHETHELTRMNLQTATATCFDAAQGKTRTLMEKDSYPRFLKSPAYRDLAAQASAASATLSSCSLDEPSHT
Target sequence (P09471 whole entry, looked up): as the sequence (P09471 whole entry, looked up) above
RGS7-Gao: regulators of human RGS7-Galphao interaction. Multiplexed bead flow cytometry, RGS7-Galphao binding; actives lie on both sides. binding response (% of control), % at 10 µM. 0.35% of 220,000 active; in the data active means binding response below about 49% or above about 150%; inconclusive means no clear call, values can overlap the other calls; inactive means in between;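 further: fluorescent Galphao held in activated GDP-AlF4 state binding bead-coupled RGS7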
GSH bead fluor: GSH bead compound fluorescence profile; GSH beads flow cytometry, compound fluorescence 488/530 nm; active compounds read high; 0.25% of 190,000 active; fluorescence (KMESF) at 10 µM; in the data active means fluorescence above about 89;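 further: glutathione beads carrying GST-tagged Bcl family fusion proteins plus one bare bead set; values are compound well signal with DMSO vehicle wells as background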
RGS8-Gao: regulators of human RGS8-Galphao interaction. 0.34% of 220,000 active. multiplexed bead flow cytometry, RGS8-Galphao binding; actives lie on both sides. response (percent of control binding), % at 10 µM. P09471; in the data active means response below about 60% or above about 140%; inactive means in between;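 further: Galphao activated as the GDP aluminium fluoride complex binding bead-coupled RGS8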
Numbers without * were called inactive; ! = not active in a repeat; [ ] = remark or other dose.

What do the screens show for `CCOc1ccc(C(=O)Nc2nnn(CC)n2)cc1`?
RGS4-Gao reg: 94.1; Avidin bead fluor: 7; RGS16-Gao: 92.3; RGS7-Gao: 93.2; GSH bead fluor: 16; RGS8-Gao: 97.7

What do the screens show for `Cc1ccccc1N1CCN(C(=O)c2ccccc2NC(=O)c2ccccc2C(=O)O)CC1`?
RGS4-Gao reg: 99.0; Avidin bead fluor: 11; RGS16-Gao: 95.2; RGS7-Gao: 95.5; GSH bead fluor: 17; RGS8-Gao: 99.4

Results for CNC(=O)c1[nH]cnc1C(=O)Nc1ccc(OC)cc1 ?
RGS4-Gao reg: 105.3; Avidin bead fluor: 6; RGS16-Gao: 106.8; RGS7-Gao: inconclusive; RGS8-Gao: 104.1

Results for COc1ccc(C(=O)OC(C)CN2CCOCC2)cc1OC (configuration not stated) ?
RGS4-Gao reg: 103.0; Avidin bead fluor: 6; RGS16-Gao: 105.4; RGS7-Gao: 101.6; GSH bead fluor: 6; RGS8-Gao: 100.8

What do the screens show for `CC(C)(C)c1ccc(C(=O)NNC(=O)c2cccc(Br)c2)cc1`?
RGS4-Gao reg: 118.1; Avidin bead fluor: 65*; RGS16-Gao: 107.3; RGS7-Gao: 145.7; GSH bead fluor: 32; RGS8-Gao: 108.1

How did Cc1nnc(SCC(=O)N2CCCCC2)n1CC1CCCO1 (configuration not stated) do in these assays?
RGS4-Gao reg: 104.9; Avidin bead fluor: 4; RGS16-Gao: 111.9; RGS7-Gao: 100.9; GSH bead fluor: 94*; RGS8-Gao: 105.9

How did Cc1cccc(C(=O)NC(NCc2ccco2)C(Cl)(Cl)Cl)c1 (configuration not stated) do in these assays?
RGS4-Gao reg: 48.8*; Avidin bead fluor: 2; RGS16-Gao: 41.5; RGS7-Gao: 44.1*; GSH bead fluor: 26; RGS8-Gao: 56.9*

How did COc1ccc2nc(NC(=O)c3sc4nc(C)cc(C)c4c3N)sc2c1 do in these assays?
RGS4-Gao reg: 101.6; Avidin bead fluor: 8; RGS16-Gao: 106.7; RGS7-Gao: inconclusive; RGS8-Gao: 105.9

What do the screens show for `CCOCCCNCc1c(Cl)cccc1Cl`?
RGS4-Gao reg: 108.1; Avidin bead fluor: 60*; RGS16-Gao: 82.0; RGS7-Gao: 107.4; GSH bead fluor: 18; RGS8-Gao: 84.2

Results for CCOC(=O)C1=C(c2ccccc2)O/C(=C(/C#N)C(F)(F)F)S1 ?
RGS4-Gao reg: 107.7; Avidin bead fluor: 59*; RGS16-Gao: 101.3; RGS7-Gao: 136.4; GSH bead fluor: 32; RGS8-Gao: 100.8

How did CCOC(=O)C1=C(C)NC(SC)=NC1c1ccc(OC)cc1 (configuration not stated) do in these assays?
RGS4-Gao reg: 107.0; Avidin bead fluor: 4; RGS16-Gao: 109.8; RGS7-Gao: 106.1; GSH bead fluor: 111*; RGS8-Gao: 103.4

How did COc1ccc(-n2c3c(c(=O)[nH]c2=O)C(NC(=O)c2ccncc2)(C(F)(F)F)C(=O)N3)cc1 (configuration not stated) do in these assays?
RGS4-Gao reg: 100.3; Avidin bead fluor: 6; RGS16-Gao: 101.0; RGS7-Gao: 92.0; GSH bead fluor: 11; RGS8-Gao: 99.9

What do the screens show for `CCN(Cc1cc(OC)c(OC)c(OC)c1)C(=S)Nc1cccc(SC)c1`?
RGS4-Gao reg: 85.0; Avidin bead fluor: 3; RGS16-Gao: 90.9; RGS7-Gao: inconclusive; RGS8-Gao: 91.0

Results for COc1ccc(/C=N/Nc2nc(Nc3ccccc3)nc(N3CCCC3)n2)cc1 ?
RGS4-Gao reg: 98.0; Avidin bead fluor: 78*; RGS16-Gao: 107.0; RGS7-Gao: 124.7; GSH bead fluor: 24; RGS8-Gao: 107.6

What do the screens show for `Cc1cc(C)c[n+](-c2nc3ccccc3nc2C(=C=[N-])C#N)c1`?
RGS4-Gao reg: 83.4; Avidin bead fluor: 24; RGS16-Gao: 86.6; RGS7-Gao: 100.5; GSH bead fluor: 238*!; RGS8-Gao: 95.0

Results for COc1ccc(CCNC(=O)c2ccc(C)s2)cc1OC ?
RGS4-Gao reg: 101.1; Avidin bead fluor: 13; RGS16-Gao: 98.0; RGS7-Gao: inconclusive; GSH bead fluor: 13; RGS8-Gao: 101.0

Results for O=C(COC(=O)c1cc(Br)ccc1Cl)NC1CCCC1 ?
RGS4-Gao reg: 89.7; Avidin bead fluor: 10; RGS16-Gao: 94.3; RGS7-Gao: inconclusive; GSH bead fluor: 19; RGS8-Gao: 92.3

How did O=C(COC(=O)/C=C/c1cccs1)Nc1cccc(S(=O)(=O)N2CCCC2)c1 do in these assays?
RGS4-Gao reg: 97.6; Avidin bead fluor: 7; RGS16-Gao: 102.0; RGS7-Gao: 100.0; GSH bead fluor: 14; RGS8-Gao: 99.2

Results for CCCCCCC(=O)Nc1nnc(CC)s1 ?
RGS4-Gao reg: 103.5; Avidin bead fluor: 6; RGS16-Gao: 159.8; RGS7-Gao: 109.8; GSH bead fluor: 19; RGS8-Gao: 116.7

Results for C=CCNC(=O)CCCc1ccccc1 ?
RGS4-Gao reg: 101.1; Avidin bead fluor: 52*; RGS16-Gao: 100.4; RGS7-Gao: 113.7; GSH bead fluor: 22; RGS8-Gao: 101.2

How did N#C/C(=C\c1ccc(O)c(O)c1)S(=O)(=O)c1ccccc1 do in these assays?
RGS4-Gao reg: 223.3*[activator]; RGS16-Gao: 259.4*[activator]; RGS7-Gao: 203.3*[activator]; GSH bead fluor: 28; RGS8-Gao: 154.9*[activator]

Results for CCc1nnc(NC(=O)c2cc(S(=O)(=O)N3CCN(c4ccccc4)CC3)ccc2Cl)s1 ?
RGS4-Gao reg: 103.6; Avidin bead fluor: 14; RGS16-Gao: 101.5; RGS7-Gao: 100.0; GSH bead fluor: 61; RGS8-Gao: 101.0

How did Cc1cccc(N(CC(=O)N/N=C/c2cc([N+](=O)[O-])ccc2Cl)S(C)(=O)=O)c1C do in these assays?
RGS4-Gao reg: 102.5; Avidin bead fluor: 49*; RGS16-Gao: 99.7; RGS7-Gao: 105.1; GSH bead fluor: 8; RGS8-Gao: 99.8

How did Cc1nc(N2CCOCC2)c(C#N)c(C)c1Br do in these assays?
RGS4-Gao reg: 102.7; Avidin bead fluor: 7; RGS16-Gao: 100.8; RGS7-Gao: 101.6; GSH bead fluor: 260*; RGS8-Gao: 100.4

Results for O=C(CN1C(=O)c2ccccc2C1=O)OCC(=O)N1CCc2ccccc2C1 ?
RGS4-Gao reg: 100.2; Avidin bead fluor: 8; RGS16-Gao: 103.3; RGS7-Gao: 96.1; GSH bead fluor: 268*; RGS8-Gao: 99.0

What do the screens show for `COc1ccc(OC)c(/C(O)=C/C(=O)C(=O)Nc2cc(C)cc(C)c2)c1`?
RGS4-Gao reg: 97.2; Avidin bead fluor: 15; RGS16-Gao: 100.9; RGS7-Gao: 96.7; GSH bead fluor: 35; RGS8-Gao: 100.5
